Consider 40 compounds from ChEMBL document CHEMBL3988442, “University of Dundee, Small-Polar-MMV Screening Library” (2021).

This test deals with Shiga toxin 2 (Escherichia coli O157:H7) (UniProt P09385+P09386). Briefly: E. coli 0.157:H7 Shiga Toxin SOP - stx2 screening assay. It is filed as functional. On the set-up: scale not given: direction of the effect not stated beside the values. As to conditions: 30 µM.
For `CCc1nc(CN2CCCC(NCc3cnn(C(C)(C)C)c3)C2)no1` (stereo not given), the Percent Effect worked out at 2.93%.
The same measure for `CNC(=O)c1nc2c(s1)CCN(C(=O)Cc1ccc(OC)cc1)CC2`: -7.44%; for `CCC(CC)C(=O)N1CCC2(C1)CN(c1ccccc1)C(=O)CN2C` (stereo not given): -3.77%.
As for `CCC1CN(C(=O)c2ccc(=O)[nH]c2)CCC(=O)N1Cc1ccccc1` (stereo not given), the figure is 5.03%; as for `CCOc1cc(CN(C)CCOC)ccc1OC(F)F`, -67.7%.
As for `O=C(c1ccc(-n2cccn2)nc1)N1CCCN(c2cccnn2)CC1`, the figure is 3.17%; as for `c1ccc(-c2cnc(CNC3CCCN(c4cccnn4)C3)o2)cc1` (stereo not given), 4.96%.
Turning to `CC(=O)NCC(=O)N1CCOC2(CCCN(c3cccnc3)C2)C1` (stereo not given), the Percent Effect was -31.3%.
As to `CC(C)NC(=O)[C@@H](NC(=O)N1CCN(c2ccc(Cl)cc2)CC1)C(C)C`, the Percent Effect was -49%.
In the case of `CC(C)C(NC(=O)NCC1(CO)CC1)c1nnc2n1CCC2` (stereo not given), the Percent Effect is 19.7%.
The same measure for `COc1ccc2cc(C(=O)N3CCCCC3CC(N)=O)[nH]c2c1` (stereo not given): 4.87%; for `Cc1cc(C)n(CC2CN(CC(=O)NC3CCCC3)CCO2)n1` (stereo not given): 13.3%.
For `O=C(NCCO)Nc1cccc(Cl)c1SC(F)F`, the Percent Effect was -19.7%.
The same measure for `COCC(=O)N1Cc2cn(C)nc2C(COc2cccnc2)C1` (stereo not given): -21.7%; for `NC(=O)C1CCN(C(=O)c2cccc(OCc3cscn3)c2)CC1`: -35.2%; for `Cc1ccc(C)c(NC(=O)N(C)Cc2cnn(C)c2)c1`: 19.8%.
Consider `Cn1ncc2c(=O)[nH]c(CN3CCCC3CC3CCCCC3)nc21` (stereo not given), for which the Percent Effect worked out at 22.5%.
As for `c1cncc(-c2ccc3c(c2)C2(CC3)CCN(c3nncs3)CC2)c1`, the figure is -7.47%; as for `CC(C)c1cc(NC(=O)CN2CCC(N3CCCCC3)CC2)on1`, -28.7%.
As for `COCC1CCN(C(=O)c2cccc(S(=O)(=O)NC3CCCC3)c2)C1` (stereo not given), the figure is -4.97%; as for `Cc1nn(C)c(Cl)c1C1CCCN1C(=O)c1cc[nH]n1` (stereo not given), -8.07%; as for `COc1c(CNCCNC(=O)c2ccco2)c(C)nn1C`, 14.7%.
As for `CCc1nc(CN2CCCC(NCc3ccc(C(N)=O)cc3)C2)no1` (stereo not given), the figure is -8.49%; as for `Cc1nc[nH]c1CN1CCN(C(=O)CCC(F)(F)F)[C@H]2CS(=O)(=O)C[C@H]21`, 17.8%.
As for `CCN1C[C@H]2CCN(C(=O)NC3CCCC3)CC[C@H]2S1(=O)=O`, the Percent Effect was -57.6%.
The same measure for `c1ccc(CN2CCN(Cc3cscn3)CC2)cc1`: 3.98%; for `Cn1cc(NC(=O)Cn2c(CS(C)(=O)=O)nc3ccccc32)cn1`: 1.48%.
As for `CC(C)c1nc(C2CCCN2Cc2ccn(C)c(=O)c2)no1` (stereo not given), the figure is -44.4%; as for `Cn1cc(C(=O)CC2CCCN2C(=O)c2n[nH]c3ccccc23)cn1` (stereo not given), 0.49%.
As to `Cc1nc[nH]c1CN1CCN(C(=O)c2cccs2)[C@H]2CS(=O)(=O)C[C@H]21`, the Percent Effect came to 10%.
Consider `COc1cc(CNCc2c(C)nn(C)c2N(C)C)ccn1`, for which the Percent Effect worked out at 13%.
The same measure for `CC(C)N(C)C(=O)C1=NOC2(CCN(C(=O)c3ccncc3)C2)C1` (stereo not given): -7.21%.
The same measure for `COc1ccc(-c2nccnc2C2CCN(C(C)=O)CC2)cc1`: 12%; for `CC(CN1CCN(C)CC1)NC(=O)c1cc(Cl)c2c(c1)OCO2` (stereo not given): -0.562%; for `CC(C)C(=O)N1CCN(Cc2cc(-c3ccncc3)nn2C)CC1`: -50.3%.
The same measure for `NC(=O)COc1ccc(CNCc2ccc(F)cc2F)cc1`: -18.8%.
As to `CCCc1nc(C(=O)N2CCCn3nc(CCC(=O)O)cc3C2)cs1`, the Percent Effect stood at 15.5%.
As for `COc1c(C2CCCN2C(=O)c2cncnc2C)c(C)nn1C` (stereo not given), the Percent Effect is -11.2%.
As for `Cc1ncccc1NC(=O)[C@H]1C[C@@H]2CCN(Cc3nccs3)C[C@@H]2O1`, the figure is 0.675%; as for `Cc1cccc(CN2CCC3(CCCN(C(=O)c4ccsc4)C3)C2=O)n1` (stereo not given), -10.9%.
